# Source: PubChem BioAssay (Tox21)
# Records with an inconclusive call do not appear. Entries that show only a call come without a potency. Active and inactive are the calls of the source. Unless noted, calls come from the whole dose curve; as a rule, active = well fitted curve in the direction sought with a large enough effect in the repeat runs; inconclusive = weak or mixed curves; inactive = no such curve, though single readings can be large; an effect the other way counts as inactive or inconclusive.
# How the values were obtained:
# [1] = qHTS assay to identify aromatase inhibitors - cell viability counter screen (AID 743084);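 note: cells stimulated with testosterone during compound exposure; nearly all actives have a fitted effect of over 55% in size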
# [2] = target: Aryl hydrocarbon receptor (Homo sapiens) (UniProt P35869); test: qHTS assay to identify small molecule that activate the aryl hydrocarbon receptor (AhR) signaling pathway (AID 743085); note: nearly all actives have a fitted effect of over 15% in size; note: potency is the fitted concentration of half-maximal effect;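 for activation: HG2L7.5c1 human HepG2 liver cells with stably integrated DRE-driven firefly reporter; series mostly up to about 70 µM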
# Aryl hydrocarbon receptor (Homo sapiens), sequence (P35869 whole entry, looked up): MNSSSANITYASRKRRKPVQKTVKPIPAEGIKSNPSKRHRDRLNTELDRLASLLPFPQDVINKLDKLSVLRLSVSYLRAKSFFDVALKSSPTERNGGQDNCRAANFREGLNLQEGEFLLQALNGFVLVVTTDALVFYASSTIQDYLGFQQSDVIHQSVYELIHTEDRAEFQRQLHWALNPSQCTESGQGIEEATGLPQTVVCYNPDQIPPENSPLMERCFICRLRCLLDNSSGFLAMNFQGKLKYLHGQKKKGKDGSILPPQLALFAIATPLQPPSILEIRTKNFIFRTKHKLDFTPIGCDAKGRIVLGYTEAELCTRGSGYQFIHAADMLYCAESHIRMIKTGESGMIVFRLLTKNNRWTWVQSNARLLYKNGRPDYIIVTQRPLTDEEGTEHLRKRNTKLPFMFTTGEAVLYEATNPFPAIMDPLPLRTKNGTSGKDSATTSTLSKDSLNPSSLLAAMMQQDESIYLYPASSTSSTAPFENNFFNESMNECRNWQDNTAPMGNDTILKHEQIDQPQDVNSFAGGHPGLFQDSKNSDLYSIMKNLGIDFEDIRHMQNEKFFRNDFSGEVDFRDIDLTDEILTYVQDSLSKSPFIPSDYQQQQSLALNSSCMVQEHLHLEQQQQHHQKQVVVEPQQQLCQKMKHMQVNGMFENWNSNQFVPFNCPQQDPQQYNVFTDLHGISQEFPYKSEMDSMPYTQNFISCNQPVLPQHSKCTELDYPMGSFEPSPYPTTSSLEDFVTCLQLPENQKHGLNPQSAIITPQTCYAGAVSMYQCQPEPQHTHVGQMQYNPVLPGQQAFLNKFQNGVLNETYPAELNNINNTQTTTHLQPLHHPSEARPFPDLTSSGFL
# In short: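 A multiplexed format paired cell viability (CellTiter-Fluor fluorescence) with AhR-dependent luciferase output (ONE-Glo luminescence) in the same wells of HepG2 DRE-luc cells after 24 h compound exposure at 37C.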
# [3] = target: Peroxisome proliferator-activated receptor gamma (Homo sapiens) (UniProt P37231); test: qHTS assay to identify small molecule agonists of the peroxisome proliferator-activated receptor gamma (PPARg) signaling pathway (AID 743094; active = well fitted activation curve with a large enough effect in the signal ratio in the repeat runs, not every such curve was filed as active; the % refers to the signal ratio)
# Peroxisome proliferator-activated receptor gamma (Homo sapiens), sequence (P37231 whole entry, looked up): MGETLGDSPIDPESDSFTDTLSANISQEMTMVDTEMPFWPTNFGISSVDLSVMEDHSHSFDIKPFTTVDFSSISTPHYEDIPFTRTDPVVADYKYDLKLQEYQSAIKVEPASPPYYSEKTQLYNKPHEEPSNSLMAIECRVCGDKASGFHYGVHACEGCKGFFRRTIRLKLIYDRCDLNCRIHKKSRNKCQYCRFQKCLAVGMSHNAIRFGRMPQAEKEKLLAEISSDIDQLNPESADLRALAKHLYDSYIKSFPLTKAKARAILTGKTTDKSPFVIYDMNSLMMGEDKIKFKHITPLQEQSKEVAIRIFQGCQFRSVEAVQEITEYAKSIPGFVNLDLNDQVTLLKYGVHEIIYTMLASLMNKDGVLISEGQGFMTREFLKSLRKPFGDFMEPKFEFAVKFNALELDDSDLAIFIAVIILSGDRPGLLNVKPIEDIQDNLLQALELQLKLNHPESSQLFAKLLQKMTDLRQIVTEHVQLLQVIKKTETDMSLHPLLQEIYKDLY
# In short: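 Agonism was assessed in a beta-lactamase reporter system, HEK293H cells with a stably integrated UAS-bla construct under PPARg control; the 17 h treatment at 37C preceded a 1 h room-temperature FRET substrate read.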
# [4] = qHTS assay to identify small molecule antagonists of the peroxisome proliferator-activated receptor gamma (PPARg) signaling pathway - cell viability counter screen (AID 743194); note: nearly all actives have a fitted effect of over 55% in size
# In short: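 Viability was measured as CellTiter-Glo luminescence in GeneBLAzer PPARg UAS-bla HEK293H cells. These cells had been exposed 17 h at 37 C to compounds together with rosiglitazone at 50 nM final, with the beta-lactamase readout taken in the same wells.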
# [5] = qHTS assay for small molecule agonists of the antioxidant response element (ARE) signaling pathway (AID 743202; active = well fitted activation curve with a large enough effect in the signal ratio in the repeat runs, not every such curve was filed as active; the % refers to the signal ratio)
# In short: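 Beta-lactamase reporter activity, read as fluorescence intensity, reflects ARE/Nrf2 pathway induction in HepG2 cells after 16 h compound exposure at 37 C; substrate loading was 2 h at room temperature.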
# [6] = qHTS assay for small molecule agonists of the antioxidant response element (ARE) signaling pathway - cell viability counter screen (AID 743203; calls by dose curve; note: nearly all actives have a fitted effect of over 55% in size)
# In short: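 ATP content via CellTiter-Glo luminescence served as the viability measure. Cells: ARE-bla HepG2, 2,000 per well. Exposure: 16 hrs, 37C/5% CO2.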
# [7] = qHTS assay for small molecule activators of the heat shock response signaling pathway - cell viability counter screen (AID 743209); note: nearly all actives have a fitted effect of over 50% in size
# In short: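 Compounds dissolved in DMSO were added to overnight-plated HSE-bla HeLa cells and left 5 h at 37 C. Cell viability was quantified by luminescence using CellTiter-Glo.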
# [8] = qHTS assay for small molecule activators of the heat shock response signaling pathway (AID 743210; active = well fitted activation curve with a large enough effect in the signal ratio in the repeat runs, with a control signal flat, not every such curve was filed as active; the % refers to the signal ratio;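 note: HeLa cells with beta-lactamase reporter driven by heat shock elements; series mostly up to about 63 µM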)
# In short: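 Fluorescence from a cleaved B/G FRET substrate (2.5 h, room temp) reports HSE-driven beta-lactamase in HeLa cells treated 5 h at 37 C with DMSO-dissolved compounds.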
# [9] = qHTS assay to identify small molecule agonists of the peroxisome proliferator-activated receptor delta (PPARd) signaling pathway - cell viability counter screen (AID 743211); note: nearly all actives have a fitted effect of over 55% in size
# In short: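 Tox21 library compounds, delivered in DMSO, were incubated 17 h with PPARd-bla HEK293H cells; cytotoxicity was taken from CellTiter-Glo luminescence read 30 min after reagent addition.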
# [10] = target: Peroxisome proliferator-activated receptor delta (Homo sapiens) (UniProt Q03181); test: qHTS assay to identify small molecule agonists of the peroxisome proliferator-activated receptor delta (PPARd) signaling pathway (AID 743212; calls by dose curve)
# Peroxisome proliferator-activated receptor delta (Homo sapiens), sequence (Q03181 whole entry, looked up): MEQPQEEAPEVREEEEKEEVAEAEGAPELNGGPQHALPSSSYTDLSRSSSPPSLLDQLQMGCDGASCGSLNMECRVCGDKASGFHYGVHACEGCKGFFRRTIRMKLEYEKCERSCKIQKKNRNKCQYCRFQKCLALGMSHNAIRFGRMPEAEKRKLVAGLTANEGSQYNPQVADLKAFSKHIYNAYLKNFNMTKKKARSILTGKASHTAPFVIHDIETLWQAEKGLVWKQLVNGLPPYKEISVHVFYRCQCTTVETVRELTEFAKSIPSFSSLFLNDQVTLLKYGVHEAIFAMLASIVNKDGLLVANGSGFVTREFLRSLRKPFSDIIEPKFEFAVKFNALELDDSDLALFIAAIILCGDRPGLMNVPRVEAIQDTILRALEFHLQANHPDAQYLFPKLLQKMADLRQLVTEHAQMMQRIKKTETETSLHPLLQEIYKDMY
# In short: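 Steps: seed PPARd-bla HEK293H cells; incubate 5 h, 37 C, 5% CO2; add compounds in DMSO; incubate, 37 C; add LiveBLAzer B/G FRET substrate; hold 2 h at room temperature; measure fluorescence.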
# [11] = qHTS assay to identify small molecule antagonists of the peroxisome proliferator-activated receptor delta (PPARd) signaling pathway - cell viability counter screen (AID 743213); note: nearly all actives have a fitted effect of over 50% in size
# In short: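 PPARd-bla HEK293H cells (3000/well) got compound plus 300 nM L165041 agonist for 17 h at 37 C. Viability in the same wells came from CellTiter-Glo luminescence after 30 min at room temperature.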
# [12] = target: Peroxisome proliferator-activated receptor delta (Homo sapiens) (UniProt Q03181); test: qHTS assay to identify small molecule antagonists of the peroxisome proliferator-activated receptor delta (PPARd) signaling pathway (AID 743215; active = well fitted inhibition curve with a large enough effect in the signal ratio in the repeat runs, not every such curve was filed as active; the % refers to the signal ratio;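 note: cells stimulated with agonist L165041 at 300 nM final during compound exposure; series mostly up to about 62 µM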)
# In short: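 Here, a reporter line (HEK293H, beta-lactamase under a UAS) measures PPARd signaling. Compounds are tested against agonist L165041 at 300 nM final concentration over 17 h at 37 C, with fluorescence read after substrate.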
# [13] = qHTS assay to identify small molecule agonists of the farnesoid-X-receptor (FXR) signaling pathway - cell viability counter screen (AID 743218); note: nearly all actives have a fitted effect of over 45% in size
# In short: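 Quantitative HTS counter screen measuring ATP-based viability via CellTiter-Glo luminescence in HEK 293T cells carrying a UAS-driven beta-lactamase reporter, after 16 h compound exposure at 37 C.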
# [14] = target: Bile acid receptor (Homo sapiens) (UniProt Q96RI1); test: qHTS assay to identify small molecule agonists of the farnesoid-X-receptor (FXR) signaling pathway (AID 743220; active = well fitted activation curve with a large enough effect in the signal ratio in the repeat runs, not every such curve was filed as active; the % refers to the signal ratio)
# Bile acid receptor (Homo sapiens), sequence (Q96RI1 whole entry, looked up): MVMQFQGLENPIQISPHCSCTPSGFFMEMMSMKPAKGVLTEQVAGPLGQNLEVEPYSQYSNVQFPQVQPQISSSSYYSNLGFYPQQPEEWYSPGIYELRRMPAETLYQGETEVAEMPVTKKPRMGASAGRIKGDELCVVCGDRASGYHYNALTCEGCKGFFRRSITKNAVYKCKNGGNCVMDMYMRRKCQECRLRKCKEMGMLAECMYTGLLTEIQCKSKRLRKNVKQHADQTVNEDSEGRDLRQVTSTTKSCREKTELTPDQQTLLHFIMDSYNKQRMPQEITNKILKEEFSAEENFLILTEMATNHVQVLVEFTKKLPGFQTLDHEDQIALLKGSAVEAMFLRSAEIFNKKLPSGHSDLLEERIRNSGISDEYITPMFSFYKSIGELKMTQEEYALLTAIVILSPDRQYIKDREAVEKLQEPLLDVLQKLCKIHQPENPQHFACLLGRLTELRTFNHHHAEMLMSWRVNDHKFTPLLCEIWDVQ
# In short: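 FXR-UAS-bla HEK 293T cells carrying a UAS-driven beta-lactamase reporter were plated for 5 h at 37C/5% CO2, then exposed to DMSO-dissolved Tox21 10K compounds for 16 h at 37C. A LiveBLAzer B/G FRET substrate was loaded for 2 h at room temperature before fluorescence reading.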
# [15] = qHTS assay to identify small molecule antagonists of the farnesoid-X-receptor (FXR) signaling pathway - cell viability counter screen (AID 743221; active = well fitted cell-killing curve with a large enough effect in the repeat runs, not every such curve was filed as active; note: nearly all actives have a fitted effect of over 50% in size)
# In short: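 Cytotoxicity is taken from ATP luminescence (CellTiter-Glo, 30 min, room temperature) in FXR-bla HEK 293T cells previously incubated 16 h at 37 C with compound and chenodeoxycholic acid at 50 uM final.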
# [16] = target: Vitamin D3 receptor (Homo sapiens) (UniProt P11473); test: qHTS assay to identify small molecule agonists of the vitamin D receptor (VDR) signaling pathway (AID 743222; calls by dose curve)
# Vitamin D3 receptor (Homo sapiens), sequence (P11473 whole entry, looked up): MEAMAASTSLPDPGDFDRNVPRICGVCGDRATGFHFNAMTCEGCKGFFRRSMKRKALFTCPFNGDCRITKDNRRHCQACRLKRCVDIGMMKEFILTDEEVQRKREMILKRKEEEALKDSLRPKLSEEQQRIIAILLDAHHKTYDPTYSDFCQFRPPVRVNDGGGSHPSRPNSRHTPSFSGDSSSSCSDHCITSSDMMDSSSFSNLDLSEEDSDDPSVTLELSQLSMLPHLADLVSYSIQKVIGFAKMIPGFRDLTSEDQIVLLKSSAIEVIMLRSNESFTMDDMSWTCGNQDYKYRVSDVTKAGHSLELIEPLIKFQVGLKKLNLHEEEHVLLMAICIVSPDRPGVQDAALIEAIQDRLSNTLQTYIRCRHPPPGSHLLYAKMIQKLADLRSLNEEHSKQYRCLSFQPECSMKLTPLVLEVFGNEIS
# In short: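 Tox21 cell reporter format: VDR-bla line, 16 h compound exposure in 5% CO2 at 37C, then fluorescence intensity after 2 h with LiveBLAzer B/G FRET substrate.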
# [17] = target: Vitamin D3 receptor (Homo sapiens) (UniProt P11473); test: qHTS assay to identify small molecule antagonists of the vitamin D receptor (VDR) signaling pathway (AID 743223; active = well fitted inhibition curve with a large enough effect in the signal ratio in the repeat runs, not every such curve was filed as active; the % refers to the signal ratio)
# In short: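 Quantitative HTS in VDR-bla reporter cells stimulated with 1alpha,25-dihydroxyvitamin D3, 3 nM final. Compound exposure 16 h, 37C, 5% CO2. Read-out: beta-lactamase FRET substrate fluorescence, 2 h RT.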
# [18] = target: Peroxisome proliferator-activated receptor gamma (Homo sapiens) (UniProt P37231); test: qHTS assay to identify small molecule antagonists of the peroxisome proliferator-activated receptor gamma (PPARg) signaling pathway (AID 743191; calls by dose curve; note: series mostly up to about 63 µM; nearly all actives have a fitted effect of over 30% in size)
# In short: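 Beta-lactamase reporter under UAS control in HEK293H PPARg-bla cells; compound treatment 17 h at 37C. Read-out: fluorescence intensity after 1 h room-temperature incubation with LiveBLAzer B/G FRET substrate.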
# [19] = target: Bile acid receptor (Homo sapiens) (UniProt Q96RI1); test: qHTS assay to identify small molecule antagonists of the farnesoid-X-receptor (FXR) signaling pathway (AID 743217; active = well fitted inhibition curve with a large enough effect in the signal ratio in the repeat runs, not every such curve was filed as active; the % refers to the signal ratio)
# In short: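 Test compounds are pin-transferred onto FXR-bla HEK 293T cells, then chenodeoxycholic acid is added at 50 uM final. After 16 h at 37 °C, LiveBLAzer B/G substrate is applied for 2 h at room temperature and fluorescence read.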
# [20] = qHTS assay to identify small molecule that activate the aryl hydrocarbon receptor (AhR) signaling pathway - cell viability counter screen (AID 743086);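 note: HepG2 liver cells carrying the AhR DRE luciferase reporter; series mostly up to about 70 µM; nearly all actives have a fitted effect of over 45% in size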
# In short: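 Cytotoxicity counter screen: CellTiter-Fluor signal (30 min, 37 C) in 4000 HepG2 cells/well carrying the DRE-luciferase reporter, following 24 h compound exposure at 37 C.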
SMILES,Potency [1],Potency [2],outcome [3],Potency [4],Potency [5],outcome [6],outcome [7],outcome [8],Potency [9],outcome [10],Potency [11],outcome [12],outcome [13],outcome [14],Potency [15],outcome [16],outcome [17],outcome [18],outcome [19],Potency [20]
COC(=O)CCCCCCCCC(=O)OC,inactive,inactive,inactive,inactive,inactive,inactive,inactive,inactive,inactive,inactive,inactive,inactive,inactive,inactive,inactive,inactive,inactive,,,
N#CC1(O)CCCCC1,inactive,inactive,inactive,,inactive,inactive,inactive,inactive,inactive,inactive,inactive,inactive,inactive,inactive,inactive,inactive,inactive,inactive,inactive,
O=C(O)c1ccccc1-c1ccc(C(F)(F)F)cc1,inactive,inactive,,inactive,inactive,inactive,inactive,inactive,inactive,inactive,inactive,inactive,inactive,inactive,inactive,,,,inactive,
N#CCc1ccccc1[N+](=O)[O-],inactive,,inactive,inactive,inactive,inactive,inactive,inactive,inactive,inactive,inactive,inactive,inactive,inactive,inactive,inactive,inactive,inactive,inactive,inactive
COc1ccc(N=[N+]([O-])c2ccc(OC)cc2)cc1,inactive,9.59 µM (active),inactive,inactive,,inactive,inactive,inactive,inactive,inactive,inactive,,,,inactive,inactive,inactive,inactive,,
NC(CS)C(=O)O (configuration not stated),inactive,inactive,inactive,inactive,,inactive,inactive,inactive,inactive,inactive,,inactive,inactive,,inactive,inactive,,inactive,,
Oc1ccc2c(c1)OC[C@@H](N1CCC(O)(c3ccc(F)cc3)CC1)[C@H]2O,inactive,,inactive,inactive,,inactive,inactive,inactive,inactive,inactive,,inactive,inactive,,inactive,inactive,,inactive,,inactive
C=CCSCC1Nc2cc(Cl)c(S(N)(=O)=O)cc2S(=O)(=O)N1 (configuration not stated),inactive,inactive,inactive,inactive,inactive,inactive,inactive,inactive,inactive,inactive,,inactive,inactive,inactive,inactive,inactive,inactive,,inactive,
CC(C)c1cccc(O)c1,inactive,inactive,inactive,inactive,,inactive,inactive,inactive,inactive,inactive,inactive,inactive,inactive,,,inactive,inactive,,,
